The panel holds about 79,000 compounds, 15% with a hit somewhere; the sample as a whole holds those more often. Active and inactive are the calls of the source. Rule as the data show it: active = growth inhibition above about 70%; inactive = the rest.

The text below walks through data of PubChem BioAssay (NCI).

The assay in a line: NCI Yeast Anticancer Drug Screen. Data for the rad18 strain (AID 177). Conditions: S. cerevisiae rad18 mutant growth inhibition, hits give high values. How it is done: Growth inhibition of yeast strains with defined genetic alterations is measured as a screen for potential anti-cancer activity. Selected strains with alterations in DNA damage repair or cell cycle control were exposed to compounds and growth inhibition was measured relative to vehicle treated controls. The strain used in this assay is rad18

Regarding `C[C@]12CCc3nonc3C1CC[C@@H]1C2CC[C@]2(C)C(=O)CCC12` (stereo not given in full), the growth inhibition is 14% (inactive) (at 1.2 µM); 12% (inactive) (at 3.7 µM); 19% (inactive) (at 11.0 µM); 28% (inactive) (at 33.0 µM); 62% (inactive) (at 100.0 µM).

With `C[C@]12CCC3[C@@H](CC[C@@H]4c5nonc5CC[C@]34C)C1CCC2=O` (stereo not given in full), the growth inhibition runs as follows: (at 1.2 µM) 24% (inactive); (at 3.7 µM) 22% (inactive); (at 11.0 µM) 50% (inactive); (at 33.0 µM) 78% (active); (at 100.0 µM) 83% (active).

As to `O=C(c1ccccc1)C1C(c2ccccc2[N+](=O)[O-])N1C1CCCCC1` (stereo not given), the growth inhibition (at 1.2 µM) is 10% (inactive); the growth inhibition (at 3.7 µM) was 23% (inactive); the growth inhibition (at 11.0 µM) is 65% (inactive); the growth inhibition (at 33.0 µM) is 88% (active); the growth inhibition (at 100.0 µM) is 91% (active).

Consider `O=C1C2CC(Cl)C(SSC3CC4C(=O)N(SC(Cl)(Cl)C(Cl)Cl)C(=O)C4CC3Cl)CC2C(=O)N1SC(Cl)(Cl)C(Cl)Cl` (stereo not given), for which the growth inhibition reads like this: (at 1.2 µM) 96% (active); (at 3.7 µM) 97% (active); (at 11.0 µM) 97% (active); (at 33.0 µM) 97% (active); (at 100.0 µM) 89% (active).

As to `O=C(COc1ccc(Cl)cc1Cl)NO`, the growth inhibition is -3% (inactive) (at 1.2 µM); 4% (inactive) (at 3.7 µM); 9% (inactive) (at 11.0 µM); 19% (inactive) (at 33.0 µM); 66% (inactive) (at 100.0 µM).

Regarding `CCS(=O)(=O)[O][Sn]([CH2]C)([CH2]C)[O]S(=O)(=O)CC`, the growth inhibition was -29% (inactive) (at 1.2 µM); -25% (inactive) (at 3.7 µM); -17% (inactive) (at 11.0 µM); -16% (inactive) (at 33.0 µM); 52% (inactive) (at 100.0 µM).

In the case of `O=C1OC2C(O1)C1(Cl)C(Cl)=C(Cl)C2(Cl)C1(Cl)Cl` (stereo not given), the growth inhibition was -4% (inactive) (at 1.2 µM); 0% (inactive) (at 3.7 µM); -1% (inactive) (at 11.0 µM); -2% (inactive) (at 33.0 µM); 2% (inactive) (at 100.0 µM).

For `COc1cc2ccccc2c2cc([N+](=O)[O-])oc12`, the growth inhibition is, setting by setting: (at 1.2 µM) 96% (active); (at 3.7 µM) 96% (active); (at 11.0 µM) 95% (active); (at 33.0 µM) 94% (active); (at 100.0 µM) 88% (active).
